Mcl1-Noxa inh: disrupts binding of human Mcl-1 to Noxa peptide | inhibition, % at 21.7 µM | hit rate 1.5% among 220,000 | Q07820 | TR-FRET Mcl-1/Noxa peptide binding, 2 h;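 active means compounds that cut the protein-peptide binding signal by more than 50% relative to plate controls in a single-dose test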;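 further: His-tagged Mcl-1 with rhodamine Noxa BH3 peptide and terbium anti-His antibody; 0% = Mcl-1 plus Noxa peptide wells and 100% = peptide-only wells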
Bim-Mcl-1: inhibitors of Bim-Mcl-1 interaction, human; inhibition, % at 10 µM; Bead-based flow cytometry, Bim peptide-Mcl-1 binding; Q07820; AID 1009; hit rate 0.1% among 190,000; in the data active means inhibition above about 40%;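 further: 0% = no compound tracer wells and 100% = peptide blocker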
Mcl1 Bid PPI: disrupts binding of human Mcl-1 to Bid peptide. Q07820. TR-FRET Mcl-1/Bid-Dy647 peptide binding, 1536-well. inhibition, % at 21.7 µM. hit rate 0.97% among 220,000;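 active means compounds that cut the binding signal by more than half at the single screening dose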;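 further: His-tagged Mcl-1 with europium anti-His antibody binding Bid BH3 peptide; 0% = Mcl-1 plus peptide wells and 100% = peptide-only wells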
Bcl-xL primary: blocks human Bcl-xL binding to Bim BH3 peptide; Q07817; GST-Bcl-xL / FITC-Bim BH3 peptide fluorescence polarization; inhibition, % at 10.9 µM; hit rate 0.7% among 320,000;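 active means inhibition above the mean of all tested compounds plus 3 SD, cutoff set per campaign, cut at about 30% in these data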;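 further: 0% = DMSO wells and 100% = unlabeled Bim-BH3 peptide competitor; inhibitors lower millipolarization by displacing the labeled peptide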
Target sequence (Q07817 whole entry, looked up): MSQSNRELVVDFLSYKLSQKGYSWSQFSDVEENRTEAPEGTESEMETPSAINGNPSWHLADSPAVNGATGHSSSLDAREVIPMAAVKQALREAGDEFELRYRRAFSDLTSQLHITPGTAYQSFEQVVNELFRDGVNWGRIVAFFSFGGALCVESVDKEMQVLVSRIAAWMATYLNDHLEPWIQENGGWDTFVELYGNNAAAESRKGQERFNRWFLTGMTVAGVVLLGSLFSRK
GLD-1 TGE inh: GLD-1-TGE RNA interaction inhibition (C. elegans); Q17339; purified GLD-1 + fluorescein TGE RNA, fluorescence polarization; inhibition, % at 5.96 µM; hit rate 0.44% among 320,000;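 active means percent inhibition above a per-plate cutoff, the plate mean of test compounds plus 3 SD, cut at about 30% in these data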;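 further: 0% = DMSO wells with GLD-1 and probe and 100% = wells lacking GLD-1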
Target sequence (Q17339 whole entry, looked up): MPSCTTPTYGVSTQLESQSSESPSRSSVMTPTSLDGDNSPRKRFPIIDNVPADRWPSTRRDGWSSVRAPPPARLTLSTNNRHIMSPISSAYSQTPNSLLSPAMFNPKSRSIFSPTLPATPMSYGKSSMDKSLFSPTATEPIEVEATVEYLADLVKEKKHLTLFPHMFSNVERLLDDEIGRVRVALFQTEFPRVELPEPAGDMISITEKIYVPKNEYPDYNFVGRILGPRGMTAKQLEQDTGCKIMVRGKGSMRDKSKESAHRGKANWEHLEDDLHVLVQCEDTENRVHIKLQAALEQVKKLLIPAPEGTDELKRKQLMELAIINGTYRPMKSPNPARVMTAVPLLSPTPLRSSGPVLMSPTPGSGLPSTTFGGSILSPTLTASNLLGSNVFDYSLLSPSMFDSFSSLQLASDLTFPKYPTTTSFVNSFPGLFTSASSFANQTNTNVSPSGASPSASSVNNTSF
MCL1 BIM primary: disrupts human MCL1 binding to BIM-BH3 peptide. hit rate 0.68% among 320,000. inhibition, % at 10.9 µM. GST-MCL1 / FITC-Bim-BH3 fluorescence polarization. AID 2057;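 active means inhibition above the mean inhibition of all tested compounds plus 3 SD, set per campaign, cut at about 40% in these data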;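 further: 0% = DMSO wells and 100% = unlabeled Bim-BH3 peptide control; higher means more loss of mP so more displacement of Bim peptide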
BCLXL inh confirm: Bcl-xL (human) inhibition, MCL1 counter-screen confirmation; shares compounds with MCL1 BIM primary; inhibition, % at 10.9 µM; GST-Bcl-xL / FITC-Bim BH3 peptide FP binding; hit rate 54% among 1,700;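 active means inhibition above a cutoff equal to the mean inhibition of all tested compounds plus 3 SD, cut at about 30% in these data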;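 further: 0% = DMSO wells and 100% = unlabeled Bim BH3 control peptide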
MCL1 BIM confirm: MCL1-BIM-BH3 interaction inhibition, confirmation; shares compounds with MCL1 BIM primary; GST-MCL1 / FITC-Bim-BH3 fluorescence polarization; inhibition, % at 10.9 µM; hit rate 61% among 1,700; AID 2168;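 active means inhibition above the average of all tested compounds plus 3 SD, cut at about 40% in these data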;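 further: 0% = DMSO wells and 100% = unlabeled Bim-BH3 control peptide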
Starred values were filed as active, the others as inactive; i = inactive; · = not tested or not shown; + = active, no number. In the library only some 2.3% were active in any assay of this set; here they are far more common.

SMILES	Mcl1-Noxa inh	Bim-Mcl-1	Mcl1 Bid PPI	Bcl-xL primary	GLD-1 TGE inh	MCL1 BIM primary	BCLXL inh confirm	MCL1 BIM confirm
COc1cc(NC(C)CCCN)c2ncccc2c1 (stereo unspecified)	·	·	·	44*	-47	53*	32*	50*
Cc1cc2nc(-c3ccc(SCC(=O)NC(C)C)nc3)[nH]c2cc1C	12	0	-10	4	-4	5	·	·
COc1ccc2nc(-n3c(O)c(C4=c5ccccc5=NC4=O)[nH]c3=S)sc2c1	92*	-9	99*	15	2	68*	33*	92*
O=C(NC(c1ccccc1)c1cc(Cl)c2cccnc2c1O)c1cccnc1 (stereo unspecified)	-27	-4	-18	6	3	8	·	·
Nc1ccc(C(=O)N/N=C\c2cc(N=Nc3cccc4ccccc34)ccc2O)cc1	·	0	65*	7	4	66*	12	72*
COc1cccc2c1C(=O)c1c(O)c3c(c(O)c1C2=O)C[C@@](O)(C(=O)CO)C[C@@H]3O[C@H]1C[C@H](N)[C@@H](O)[C@H](C)O1	·	·	·	+	+	+	+	+
CC(=O)N1CCc2c(sc(NC(=O)C3CCCN3S(=O)(=O)c3cccs3)c2C(N)=O)C1 (stereo unspecified)	·	·	·	67*	115*	64*	67*	76*
COc1ccc(C)cc1Nc1n[n+](C)c(-c2ccc(O)cc2O)s1	·	·	·	1	-4	8	·	·
C=CCOc1ccc(C2OC34CCCCC3C(C#N)(C#N)C2(C#N)C(=N)O4)cc1 (stereo unspecified)	-4	2	-87	104*	75*	115*	76*	94*
OCCN1CCN(c2ncnc3sc4c(c23)CCCC4)CC1	·	·	·	6	9	4	·	·
CCN1CCN(S(=O)(=O)c2ccc(Cl)c(C(=O)NCc3nc4ccccc4[nH]3)c2)CC1	·	·	·	·	-7	·	·	·
Cc1ccc2cc3c(N)c(C(=O)N4CCOCC4)sc3nc2c1	22	-3	-55	4	-5	5	·	·
Cc1cc(C)n2nc(SCCOc3ccccc3)nc2n1	6	3	-26	4	3	9	·	·
CC(=O)Nc1ccc(N2C(=O)c3cccc4c(O)ccc(c34)C2=O)cc1	·	·	·	+	+	+	+	+
c1coc(-c2nc(-c3ccco3)c(-c3ccco3)nc2-c2ccco2)c1	109*	0	97*	80*	23	106*	18	57*
COc1ccc(S(=O)(=O)N(C)C[C@H]2Oc3c(NC(=O)NC(C)C)cccc3C(=O)N([C@H](C)CO)C[C@@H]2C)cc1	·	·	·	·	-2	·	·	·
COCCN(C(=O)C1CCCO1)c1c(N)n(CC(C)C)c(=O)[nH]c1=O (stereo unspecified)	·	·	·	-5	3	-4	·	·
O=C(C[n+]1cc(Br)cc2ccccc21)c1ccc(Cl)cc1	·	·	·	84*	-36	86*	23	35
C/C(=N\NC(=O)c1cc(O)ccc1O)c1cccc(NC(=O)c2ccc(Cl)cc2)c1	·	·	·	27	13	48*	28	47*
O=c1c(-c2ccco2)[n+]([O-])c2ccccc2n1OCc1c(F)cccc1F	33	·	5	2	10	-6	·	·
COc1ccc(NS(=O)(=O)c2ccc(NC(=S)NC(=O)c3cccc(F)c3)cc2)nn1	16	-3	-52	10	-4	42*	21	11
COc1cc(/C=N/NC(=O)c2ccncc2)ccc1OC(=O)c1cccc(Br)c1	·	·	·	0	-5	3	·	·
Cc1cccc(C(=O)N=c2c(C#N)cc3c(=O)n4cccc(C)c4nc3n2Cc2ccco2)c1	86*	0	0	43*	21	64*	38*	32
CCN(CC)S(=O)(=O)c1ccc(OC)c(NC(=O)Cc2cccs2)c1	56*	-1	-60	7	-1	40*	22	51*
O=C(Nc1cccc(S(=O)(=O)N2CCCCCC2)c1)C1CCC1	·	·	·	8	10	-3	·	·
SMILES	Mcl1-Noxa inh	Bim-Mcl-1	Mcl1 Bid PPI	Bcl-xL primary	GLD-1 TGE inh	MCL1 BIM primary	BCLXL inh confirm	MCL1 BIM confirm
CCOc1ccccc1CNC(=O)CCC(=O)N1Cc2ccccc2Oc2ncccc21	·	·	·	3	2	2	·	·
O=C1c2cccc3c(O)ccc(c23)C(=O)N1c1ccc(Cl)cc1	·	·	·	+	+	+	+	+
CC(CCc1ccccc1)N1CCN(Cc2ccccc2)CC1 (stereo unspecified)	28	-3	24	4	17	2	·	·
Cc1ccc(C(=O)N2CCCN(c3nc4cc5c(cc4cc3C#N)OCO5)CC2)cc1	·	·	·	87*	58*	98*	-3	-5
COCCNC(=O)c1cc2nc3c(c(C(F)(F)F)n2n1)CCc1ccccc1-3	-1	0	-7	-3	1	49*	4	8
Cn1ccc2cc3c(cc21)CCN3C(=O)Nc1cccnc1	·	·	·	17	-3	46*	39*	50*
O=C(CSc1ccccc1F)Nc1ccc2c(c1)OCO2	·	·	·	·	-1	·	·	·
CCOC(=O)c1c(NC(=O)CC(C)C)sc(C(C)=O)c1C	-20	·	6	3	4	8	·	·
COC(=O)COc1ccc(C2Nc3c(Cl)ccc(C(=O)O)c3C3C=CCC32)cc1 (stereo unspecified)	18	-6	-4	43*	16	53*	34*	32
CCCCNC(=O)CCc1nc2cccnc2n1Cc1ccc(OC)cc1	1	-1	-1	1	-3	-2	·	·
CCCOc1ccc(N)cc1N	76*	4	1	117*	-5	124*	40*	45*
CC1(C(=O)NNC(=O)c2ccc(=O)oc2)CC1Br (stereo unspecified)	-53	·	-112	37*	29	58*	41*	52*
N=C1/C(=C\c2ccc(-c3cccc(C(=O)O)c3)o2)C(=O)N=C2SC=C(c3ccccc3)N12	93*	·	98*	0	-26	41*	10	35
CC(=O)c1cn(N2CCCCC2)c(=O)[nH]c1=O	·	·	·	-2	3	-7	·	·
COc1ccccc1-n1c(SCC(=O)N2CCOCC2)nc2ccccc2c1=O	·	·	·	5	4	-3	·	·
O=c1[nH]c2c(s1)C=Nc1ccccc1N2	25	0	-10	178*	144*	+	118*	152*
Cc1cccc(-c2cc(C(=O)NCCCn3ccnc3)c3ccccc3n2)c1	5	-2	-27	·	·	·	·	·
CCOC(=O)N1CCN(C(=O)c2ccc3c(=O)n(Cc4ccc(OC)cc4)c(=S)[nH]c3c2)CC1	18	9	-35	23	18	34	·	·
COc1ccc(-c2[nH]c(-c3ccc(C(=O)O)cc3)nc2-c2ccccc2)cc1	-3	0	-37	11	5	7	·	·

Screening data deposited in PubChem BioAssay by several laboratories.
